The results in this text go back to paper PMC8384837, “Expanding the binding specificity for RNA recognition by a PUF domain”.

Where a chain is given by its changes, count along the chain named.

Common to all, as to test: yeast three-hybrid, YBZ-1, SC-Leu-His + 0.5 mM 3-AT, 4 days
Common to all, as to details: tags: N-Gal4 AD-HA kept; label: inside an RPR1-promoter hybrid RNA with tandem MS2 sites; ssRNA

Assay [1] has as its target PUM1 PUF domain R3-RTW (Homo sapiens, UniProt Q14671 828-1176, C935R;R936T;Q939W). The method, boiled down: (§1)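 The interaction score is the log change in variant frequency from input to selection. Scores were computed in log2 with a pseudocount of 1 for absent variants, using Illumina sequencing of PCR-amplified repeat regions. The input came from four days on SC-Leu and the selection from four days on SC-Leu-His + 0.5 mM 3-AT. The cells were strain YBZ-1 (LexA–MS2 coat fusion, HIS3 reporter) co-expressing Pumilio-1 PUF domain libraries and matching RNA elements from a centromeric plasmid.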

The target in assay [2] is PUM1 PUF domain R4-RHG (Homo sapiens, UniProt Q14671 828-1176, N971R;Q975G). The method, boiled down:
as §1

In assay [3] the target is PUM1 PUF domain R4-VPQ (Homo sapiens, UniProt Q14671 828-1176, N971V;H972P). In a few lines: as §1
Assay [4] concerns the target PUM1 PUF domain R5-RRS (Homo sapiens, UniProt Q14671 828-1176, C1007R;Q1011S). In a few lines:
as §1

For assay [5], the target named is PUM1 PUF domain R8-RWK (Homo sapiens, UniProt Q14671 828-1176, N1122R;Y1123W;Q1126K). In a few lines: as §1
In assay [6] the target is T1, PUM1 PUF domain R6-CHR (Homo sapiens, UniProt Q14671 828-1176, N1043C;Y1044H;Q1047R).
T1 sequence: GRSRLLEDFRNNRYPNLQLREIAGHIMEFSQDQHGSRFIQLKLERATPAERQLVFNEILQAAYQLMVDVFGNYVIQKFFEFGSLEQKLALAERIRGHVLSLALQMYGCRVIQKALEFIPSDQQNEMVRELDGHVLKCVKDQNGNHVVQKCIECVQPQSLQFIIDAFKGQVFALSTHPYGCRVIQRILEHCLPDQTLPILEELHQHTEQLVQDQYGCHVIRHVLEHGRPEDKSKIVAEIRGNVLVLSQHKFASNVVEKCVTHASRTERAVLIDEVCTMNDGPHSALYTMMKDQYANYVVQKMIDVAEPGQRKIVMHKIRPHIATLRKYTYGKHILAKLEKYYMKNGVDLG
In a few lines: as §1

For assay [7], the target named is PUM1 PUF domain R8-RFH (Homo sapiens, UniProt Q14671 828-1176, N1122R;Y1123F;Q1126H). In a few lines: as §1
Assay [8] has as its target PUM1 PUF domain R5-MYS (Homo sapiens, UniProt Q14671 828-1176, C1007M;R1008Y;Q1011S). In a few lines:
as §1

For assay [9], the target named is PUM1 PUF domain R5-TRG (Homo sapiens, UniProt Q14671 828-1176, C1007T;Q1011G). The method, boiled down:
as §1

Assay [10] deals with PUM1 PUF domain R5-GLW (Homo sapiens, UniProt Q14671 828-1176, C1007G;R1008L;Q1011W). The method, boiled down: as §1
Assay [11] addresses PUM1 PUF domain R4-VSL (Homo sapiens, UniProt Q14671 828-1176, N971V;H972S;Q975L). In a few lines:
as §1

The target in assay [12] is T2, PUM1 PUF domain R6-VFQ (Homo sapiens, UniProt Q14671 828-1176, N1043V;Y1044F).
T2 sequence: T1 sequence with C216V, H217F, R220Q
The method, boiled down:
as §1

For assay [13], the target named is T3, PUM1 PUF domain R6-LWQ (Homo sapiens, UniProt Q14671 828-1176, N1043L;Y1044W).
T3 sequence: T1 sequence with C216L, H217W, R220Q
The method, boiled down: as §1

In assay [14] the target is PUM1 PUF domain R5-GQW (Homo sapiens, UniProt Q14671 828-1176, C1007G;R1008Q;Q1011W). In a few lines: as §1
The target in assay [15] is PUM1 PUF domain R8-RFP (Homo sapiens, UniProt Q14671 828-1176, N1122R;Y1123F;Q1126P). The method, boiled down: as §1
Assay [16] addresses PUM1 PUF domain R2-DWE (Homo sapiens, UniProt Q14671 828-1176, N899D;Y900W;Q903E). The method, boiled down: as §1
The target in assay [17] is PUM1 PUF domain R5-RGW (Homo sapiens, UniProt Q14671 828-1176, C1007R;R1008G;Q1011W). The method, boiled down:
as §1

The target of assay [18] is PUM1 PUF domain R5-KGD (Homo sapiens, UniProt Q14671 828-1176, C1007K;R1008G;Q1011D). The method, boiled down: as §1
Assay [19] addresses PUM1 PUF domain R5-HKE (Homo sapiens, UniProt Q14671 828-1176, C1007H;R1008K;Q1011E). In a few lines:
as §1

Assay [20] addresses PUM1 PUF domain R1-KSN (Homo sapiens, UniProt Q14671 828-1176, S863K;R864S;Q867N). The method, boiled down: as §1

Sequence of PUM1 PUF domain R5-RRS (Q14671 828-1176 C1007R/Q1011S): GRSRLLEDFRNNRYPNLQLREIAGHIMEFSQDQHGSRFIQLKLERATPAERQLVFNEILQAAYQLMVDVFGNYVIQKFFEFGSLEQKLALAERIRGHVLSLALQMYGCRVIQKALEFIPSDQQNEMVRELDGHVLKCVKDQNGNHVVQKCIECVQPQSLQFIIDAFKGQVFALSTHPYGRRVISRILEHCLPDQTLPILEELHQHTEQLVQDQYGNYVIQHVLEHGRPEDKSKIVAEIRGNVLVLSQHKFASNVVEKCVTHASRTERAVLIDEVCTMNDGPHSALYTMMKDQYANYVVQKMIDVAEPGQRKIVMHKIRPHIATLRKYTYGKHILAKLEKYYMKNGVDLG

For “GGCUAGAACUAGUGGAUCCCCCGGCGCCCGGCGGCUCGAGCCCGGGUAAGUGUAAUUAGUCUGCAUGCCGCCGGGCGCCAUGCCUGCAGGUCGACUCUAGAAAACAUG”, the binding signal in assay [1] is 2.38 log2 enrichment (interaction score).
On to “GGCUAGAACUAGUGGAUCCCCCGGCGCCCGGCGGCUCGAGCCCGGGUAAGUGUAUAUAGUCUGCAUGCCGCCGGGCGCCAUGCCUGCAGGUCGACUCUAGAAAACAUG”, for which the figures for the binding signal in assay [2] and in assay [3] were 4.05 log2 enrichment (interaction score) and 2.78 log2 enrichment (interaction score), respectively.
On to “GGCUAGAACUAGUGGAUCCCCCGGCGCCCGGCGGCUCGAGCCCGGGUAAGUGUGAAUAGUCUGCAUGCCGCCGGGCGCCAUGCCUGCAGGUCGACUCUAGAAAACAUG”, for which the binding signal in assay [4] is 1.53 log2 enrichment (interaction score).
Consider “GGCUAGAACUAGUGGAUCCCCCGGCGCCCGGCGGCUCGAGCCCGGGUAAGUGUAAAUAGUCUGCAUGCCGCCGGGCGCCAUGCCUGCAGGUCGACUCUAGAAAACAUG”, for which the binding signal in [5] was 6.43 log2 enrichment (interaction score); in [6], 3.81 log2 enrichment (interaction score); in assay [7], 4.43 log2 enrichment (interaction score); in [2] it was 2.69 log2 enrichment (interaction score); in assay [8], 2.4 log2 enrichment (interaction score); in assay [9], 2.68 log2 enrichment (interaction score). Also, the binding signal in assay [10] is 2.11 log2 enrichment (interaction score); in [4] it was 2.42 log2 enrichment (interaction score); in assay [11], 2.71 log2 enrichment (interaction score); in [12] it was 3.65 log2 enrichment (interaction score); in [13], 5.83 log2 enrichment (interaction score).
Consider “GGCUAGAACUAGUGGAUCCCCCGGCGCCCGGCGGCUCGAGCCCGGGUAAGUGUACAUAGUCUGCAUGCCGCCGGGCGCCAUGCCUGCAGGUCGACUCUAGAAAACAUG”, for which, in assay [2], the binding signal was 4.02 log2 enrichment (interaction score).
With “GGCUAGAACUAGUGGAUCCCCCGGCGCCCGGCGGCUCGAGCCCGGGUAAGUGUUAAUAGUCUGCAUGCCGCCGGGCGCCAUGCCUGCAGGUCGACUCUAGAAAACAUG”, the binding signal in [14] was 2.77 log2 enrichment (interaction score); in assay [8], 3.54 log2 enrichment (interaction score); in [9], 2.97 log2 enrichment (interaction score); in assay [10], 1.6 log2 enrichment (interaction score); in [4], 4.6 log2 enrichment (interaction score).
Turning to “GGCUAGAACUAGUGGAUCCCCCGGCGCCCGGCGGCUCGAGCCCGGGUAAGCGUAAAUAGUCUGCAUGCCGCCGGGCGCCAUGCCUGCAGGUCGACUCUAGAAAACAUG”, the values for the binding signal in assay [5], in assay [7] and in assay [15] were 6.98 log2 enrichment (interaction score), 4.72 log2 enrichment (interaction score) and 5.8 log2 enrichment (interaction score), respectively.
As for “GGCUAGAACUAGUGGAUCCCCCGGCGCCCGGCGGCUCGAGCCCGGGUAAGUGUAAAGAGUCUGCAUGCCGCCGGGCGCCAUGCCUGCAGGUCGACUCUAGAAAACAUG”, the binding signal in assay [16] is 9.59 log2 enrichment (interaction score).
As to “GGCUAGAACUAGUGGAUCCCCCGGCGCCCGGCGGCUCGAGCCCGGGUAAGUGUCAAUAGUCUGCAUGCCGCCGGGCGCCAUGCCUGCAGGUCGACUCUAGAAAACAUG”, the binding signal in [17] is 2.31 log2 enrichment (interaction score); in assay [18] it was 3.76 log2 enrichment (interaction score); in assay [19] it was 3.67 log2 enrichment (interaction score); in [4] it was 4.44 log2 enrichment (interaction score).
Regarding “GGCUAGAACUAGUGGAUCCCCCGGCGCCCGGCGGCUCGAGCCCGGGUAAGUGAAAAUAGUCUGCAUGCCGCCGGGCGCCAUGCCUGCAGGUCGACUCUAGAAAACAUG”, in assay [12], the binding signal was 8.19 log2 enrichment (interaction score).
For the sequence “GGCUAGAACUAGUGGAUCCCCCGGCGCCCGGCGGCUCGAGCCCGGGUAAGUGUAAAUCGUCUGCAUGCCGCCGGGCGCCAUGCCUGCAGGUCGACUCUAGAAAACAUG”, the binding signal in assay [20] is 4.24 log2 enrichment (interaction score).
